Experimental data: the supplement of paper PMC10849652
Of roughly 7,900 targets only a part is listed; those with a hit were picked by preference. About 0.6% of all pairs of compound and target were hits. Unmarked numbers belong to inactive results.

Assays:
Experiment in all cases: log2 fold change, soluble protein after heating vs DMSO (PISA); higher = thermal stabilisation; K562 cells, 10 uM, 30 min; active = over 0.2 and 3.5 SD of the protein, either way, in both replicates (recomputed)
erlotinib = compound: C#Cc1cccc(Nc2ncnc3cc(OCCOC)c(OCCOC)cc23)c1 [erlotinib]
How it was run: (§1)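 Quantification of soluble protein used TMTpro 16plex LC-MS/MS, with channel sums equalised. Samples were the supernatant after 21,000xg for 90 min of pooled aliquots from K562 cells (2×10^6 cells/mL) treated with 10 μM compound for 30 min, heated for 3 min over 48°C-58°C, and extracted in PBS with 0.5% NP-40 at 4°C. Values, from duplicates, describe thermal stability against control samples on a log2 fold-change scale.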

[1] = compound: C/C(=N\NC(=O)C1=CC(=CC=C1)S(=O)(=O)N2CCOCC2)/C3=C(C=CC(=C3)Cl)O
How it was run: as §1

[2] = compound: C1=CC(=C(C=C1Cl)C2=NC3=NC=CN=C3C(=N2)NC4=CC=NC=C4)F
How it was run: as §1

[3] = compound: C1=CC(=CC=C1C2=NC3=C(N2)C=C(C=C3)C(=O)N)OC4=CC=C(C=C4)Cl
How it was run: as §1

[4] = compound: C1=CC2=C(C=CC(=C2)/C=C\3/C(=O)NC(=NCC4=CC=CS4)S3)N=C1
How it was run: as §1

[5] = compound: C1=CC2=NC=CN=C2C=C1/C=C/3\C(=O)NC(=O)S3
How it was run: as §1

[6] = compound: C1=CC=C(C=C1)C2=NC(=C(N2)C3=CC=NC=C3)C4=CC(=C(C=C4)Cl)O
How it was run: as §1

[7] = compound: C1=CC=C2C(=C1)C3=NNC4=CC=CC(=C43)C2=O
How it was run: as §1

[8] = compound: C1CCN(C1)C(=O)NC2=CC=CC(=C2)NC3=NC=C(C(=N3)NCCC4=CN=CN4)Br
How it was run: as §1

[9] = compound: C1CN(CCC1(CC2=CC=C(C=C2)Cl)N)C3=NC=NC4=C3C=CN4
How it was run: as §1

IRAK-1-4 Inhibitor I = compound: C1COCCN1CCN2C3=CC=CC=C3N=C2NC(=O)C4=CC(=CC=C4)[N+](=O)[O-] [IRAK-1-4 Inhibitor I]
How it was run: as §1

ibrutinib = compound: C=CC(=O)N1CCC[C@@H](n2nc(-c3ccc(Oc4ccccc4)cc3)c3c(N)ncnc32)C1 [ibrutinib]
How it was run: as §1

[10] = compound: CC(=O)c1cnc2ccc(-c3cc(Cl)c(O)c(Cl)c3)nc2c1N[C@H]1CC[C@H](CN(C)C)CC1
How it was run: as §1

ralimetinib = compound: CC(C)(C)Cn1c(N)nc2ccc(-c3[nH]c(C(C)(C)C)nc3-c3ccc(F)cc3)nc21 [ralimetinib]
How it was run: as §1

[11] = compound: CC(C)(O)CC(=O)NCCn1ccc2ncnc(Nc3ccc(Oc4cccc(C(F)(F)F)c4)c(Cl)c3)c21
How it was run: as §1

[12] = compound: CC(C)C1=C2N=C(C=C(N2N=C1)NCC3=CC=CC=C3)NCCCCCCN
How it was run: as §1

[13] = compound: CC(C)C[C@@H](C=O)NC(=O)[C@H](CC(C)C)NC(=O)[C@H](CC(C)C)NC(=O)OCc1ccccc1
How it was run: as §1

pinometostat = compound: CC(C)N(C[C@H]1O[C@@H](n2cnc3c(N)ncnc32)[C@H](O)[C@@H]1O)[C@H]1C[C@@H](CCc2nc3cc(C(C)(C)C)ccc3[nH]2)C1 [pinometostat]
How it was run: as §1

[14] = compound: CC1=C(C(CC(=O)N1)C2=CC=C(C=C2)C(F)(F)F)C(=O)NC3=C(C=C4C(=C3)C=NN4)F
How it was run: as §1

[15] = compound: CC1=C(C2=C(C=C1)C(=O)C3=CC=CC=C3N2CCCN)C
How it was run: as §1

UniProt P08514, sequence (P08514 whole entry, looked up): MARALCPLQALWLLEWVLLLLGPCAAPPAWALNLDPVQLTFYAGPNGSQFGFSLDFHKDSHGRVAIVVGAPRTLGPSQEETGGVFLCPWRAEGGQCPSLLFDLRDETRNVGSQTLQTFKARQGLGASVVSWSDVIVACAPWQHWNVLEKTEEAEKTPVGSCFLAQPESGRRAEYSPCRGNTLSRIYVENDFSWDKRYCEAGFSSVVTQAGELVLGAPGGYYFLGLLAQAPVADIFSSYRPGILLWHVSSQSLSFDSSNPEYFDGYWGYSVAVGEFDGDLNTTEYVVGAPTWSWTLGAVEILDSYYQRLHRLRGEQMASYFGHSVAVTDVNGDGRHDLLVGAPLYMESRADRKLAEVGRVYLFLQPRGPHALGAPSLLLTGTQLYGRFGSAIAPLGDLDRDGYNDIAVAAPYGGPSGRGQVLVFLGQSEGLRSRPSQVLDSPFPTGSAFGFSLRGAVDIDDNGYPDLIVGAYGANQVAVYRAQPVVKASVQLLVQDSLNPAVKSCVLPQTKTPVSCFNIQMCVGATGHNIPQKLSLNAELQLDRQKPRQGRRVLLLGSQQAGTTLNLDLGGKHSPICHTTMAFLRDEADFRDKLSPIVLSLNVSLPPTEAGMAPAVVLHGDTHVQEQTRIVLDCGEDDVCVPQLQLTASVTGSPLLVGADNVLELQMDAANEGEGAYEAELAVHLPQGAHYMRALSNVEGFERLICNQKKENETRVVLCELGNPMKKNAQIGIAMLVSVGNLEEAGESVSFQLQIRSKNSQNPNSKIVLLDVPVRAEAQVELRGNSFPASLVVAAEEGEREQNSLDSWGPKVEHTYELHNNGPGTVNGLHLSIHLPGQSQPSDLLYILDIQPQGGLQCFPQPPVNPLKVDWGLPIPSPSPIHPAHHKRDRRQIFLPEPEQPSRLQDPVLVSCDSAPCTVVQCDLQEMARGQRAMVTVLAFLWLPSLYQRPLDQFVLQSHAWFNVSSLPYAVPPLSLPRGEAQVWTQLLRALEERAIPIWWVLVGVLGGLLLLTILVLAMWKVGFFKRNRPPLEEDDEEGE
UniProt P18065, sequence (P18065 whole entry, looked up): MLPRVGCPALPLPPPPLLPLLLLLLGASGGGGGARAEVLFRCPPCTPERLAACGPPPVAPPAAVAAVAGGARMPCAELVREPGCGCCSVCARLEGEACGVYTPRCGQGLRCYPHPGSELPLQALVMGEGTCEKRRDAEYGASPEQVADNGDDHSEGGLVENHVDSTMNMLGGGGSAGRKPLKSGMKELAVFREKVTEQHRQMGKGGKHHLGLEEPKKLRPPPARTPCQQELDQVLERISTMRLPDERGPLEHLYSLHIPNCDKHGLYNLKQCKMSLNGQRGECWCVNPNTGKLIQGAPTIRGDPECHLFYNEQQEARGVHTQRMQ
UniProt Q8IWB1, sequence (Q8IWB1 whole entry, looked up): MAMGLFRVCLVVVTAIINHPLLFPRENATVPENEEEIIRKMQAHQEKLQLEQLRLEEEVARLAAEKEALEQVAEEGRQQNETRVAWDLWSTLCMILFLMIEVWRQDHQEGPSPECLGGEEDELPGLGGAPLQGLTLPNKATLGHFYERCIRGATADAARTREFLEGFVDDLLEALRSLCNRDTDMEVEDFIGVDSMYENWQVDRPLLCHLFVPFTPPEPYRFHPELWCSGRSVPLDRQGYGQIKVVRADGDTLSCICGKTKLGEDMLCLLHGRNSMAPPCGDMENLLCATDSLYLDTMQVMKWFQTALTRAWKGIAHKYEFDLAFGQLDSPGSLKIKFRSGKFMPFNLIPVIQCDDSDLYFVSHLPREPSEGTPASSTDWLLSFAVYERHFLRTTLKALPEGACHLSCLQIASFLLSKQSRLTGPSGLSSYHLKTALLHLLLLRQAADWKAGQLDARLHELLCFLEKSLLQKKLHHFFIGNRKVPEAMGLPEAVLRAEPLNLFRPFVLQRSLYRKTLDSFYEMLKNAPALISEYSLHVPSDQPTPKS
UniProt Q12905, sequence (Q12905 whole entry, looked up): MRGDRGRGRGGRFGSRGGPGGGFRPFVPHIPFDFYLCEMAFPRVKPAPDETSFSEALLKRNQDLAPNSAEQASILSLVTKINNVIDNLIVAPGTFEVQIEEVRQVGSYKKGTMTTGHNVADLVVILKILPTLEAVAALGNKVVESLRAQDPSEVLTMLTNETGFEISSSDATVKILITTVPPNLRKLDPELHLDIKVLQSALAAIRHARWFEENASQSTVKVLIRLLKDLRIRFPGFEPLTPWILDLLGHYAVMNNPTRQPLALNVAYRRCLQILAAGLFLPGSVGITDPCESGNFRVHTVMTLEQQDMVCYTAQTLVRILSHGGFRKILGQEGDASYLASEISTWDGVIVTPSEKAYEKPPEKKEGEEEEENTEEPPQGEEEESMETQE
UniProt P49006, sequence (P49006 whole entry, looked up): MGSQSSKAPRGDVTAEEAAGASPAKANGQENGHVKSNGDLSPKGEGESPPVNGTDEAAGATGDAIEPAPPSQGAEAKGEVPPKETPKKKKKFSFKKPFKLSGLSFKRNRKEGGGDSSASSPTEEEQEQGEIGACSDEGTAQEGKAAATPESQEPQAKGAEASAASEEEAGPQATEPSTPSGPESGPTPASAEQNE
UniProt Q14974, sequence (Q14974 whole entry, looked up): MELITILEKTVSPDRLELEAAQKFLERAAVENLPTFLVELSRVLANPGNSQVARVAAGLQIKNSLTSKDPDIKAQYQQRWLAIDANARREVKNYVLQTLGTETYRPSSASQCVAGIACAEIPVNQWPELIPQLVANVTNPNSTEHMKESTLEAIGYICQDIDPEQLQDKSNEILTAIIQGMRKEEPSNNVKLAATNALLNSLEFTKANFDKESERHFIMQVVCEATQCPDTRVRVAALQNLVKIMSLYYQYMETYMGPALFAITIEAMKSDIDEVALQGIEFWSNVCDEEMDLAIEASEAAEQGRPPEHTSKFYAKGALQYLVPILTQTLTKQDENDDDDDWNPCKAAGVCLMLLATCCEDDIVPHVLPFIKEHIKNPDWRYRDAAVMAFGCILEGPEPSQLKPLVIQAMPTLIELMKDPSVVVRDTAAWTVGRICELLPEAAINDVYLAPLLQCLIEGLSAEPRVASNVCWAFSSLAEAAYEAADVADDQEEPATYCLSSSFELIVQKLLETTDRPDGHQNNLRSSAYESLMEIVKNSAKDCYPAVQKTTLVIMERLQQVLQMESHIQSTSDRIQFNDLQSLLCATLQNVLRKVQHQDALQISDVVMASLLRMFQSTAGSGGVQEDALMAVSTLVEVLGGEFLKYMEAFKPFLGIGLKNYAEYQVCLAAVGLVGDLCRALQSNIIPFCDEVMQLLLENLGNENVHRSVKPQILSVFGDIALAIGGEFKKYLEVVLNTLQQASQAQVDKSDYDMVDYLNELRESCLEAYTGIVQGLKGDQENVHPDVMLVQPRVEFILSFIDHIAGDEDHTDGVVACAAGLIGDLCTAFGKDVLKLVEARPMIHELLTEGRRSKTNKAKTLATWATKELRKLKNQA
UniProt Q14653, sequence (Q14653 whole entry, looked up): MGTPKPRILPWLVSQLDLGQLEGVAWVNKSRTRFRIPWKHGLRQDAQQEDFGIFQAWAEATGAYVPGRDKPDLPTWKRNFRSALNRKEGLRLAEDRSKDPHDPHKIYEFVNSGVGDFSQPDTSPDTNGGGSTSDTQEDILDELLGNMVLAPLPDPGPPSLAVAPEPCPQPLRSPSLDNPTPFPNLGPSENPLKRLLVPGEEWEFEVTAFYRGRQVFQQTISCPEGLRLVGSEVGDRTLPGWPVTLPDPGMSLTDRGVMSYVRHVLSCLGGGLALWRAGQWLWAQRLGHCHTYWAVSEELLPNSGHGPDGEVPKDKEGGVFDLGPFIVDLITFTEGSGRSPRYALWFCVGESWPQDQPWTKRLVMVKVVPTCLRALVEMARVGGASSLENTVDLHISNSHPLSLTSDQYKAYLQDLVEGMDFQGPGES
UniProt Q92551, sequence (Q92551 whole entry, looked up): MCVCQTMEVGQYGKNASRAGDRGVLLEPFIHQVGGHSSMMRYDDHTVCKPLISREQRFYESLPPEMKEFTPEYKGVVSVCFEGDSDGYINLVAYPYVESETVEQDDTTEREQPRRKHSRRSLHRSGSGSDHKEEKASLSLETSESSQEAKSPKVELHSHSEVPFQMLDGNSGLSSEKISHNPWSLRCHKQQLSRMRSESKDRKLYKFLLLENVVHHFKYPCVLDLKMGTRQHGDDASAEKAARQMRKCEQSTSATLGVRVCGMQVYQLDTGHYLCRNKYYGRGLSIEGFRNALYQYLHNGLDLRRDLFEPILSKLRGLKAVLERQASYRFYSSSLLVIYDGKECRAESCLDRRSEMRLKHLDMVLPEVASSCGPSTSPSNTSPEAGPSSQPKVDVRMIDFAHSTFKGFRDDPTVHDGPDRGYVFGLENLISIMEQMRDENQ
UniProt Q9NVC6, sequence (Q9NVC6 whole entry, looked up): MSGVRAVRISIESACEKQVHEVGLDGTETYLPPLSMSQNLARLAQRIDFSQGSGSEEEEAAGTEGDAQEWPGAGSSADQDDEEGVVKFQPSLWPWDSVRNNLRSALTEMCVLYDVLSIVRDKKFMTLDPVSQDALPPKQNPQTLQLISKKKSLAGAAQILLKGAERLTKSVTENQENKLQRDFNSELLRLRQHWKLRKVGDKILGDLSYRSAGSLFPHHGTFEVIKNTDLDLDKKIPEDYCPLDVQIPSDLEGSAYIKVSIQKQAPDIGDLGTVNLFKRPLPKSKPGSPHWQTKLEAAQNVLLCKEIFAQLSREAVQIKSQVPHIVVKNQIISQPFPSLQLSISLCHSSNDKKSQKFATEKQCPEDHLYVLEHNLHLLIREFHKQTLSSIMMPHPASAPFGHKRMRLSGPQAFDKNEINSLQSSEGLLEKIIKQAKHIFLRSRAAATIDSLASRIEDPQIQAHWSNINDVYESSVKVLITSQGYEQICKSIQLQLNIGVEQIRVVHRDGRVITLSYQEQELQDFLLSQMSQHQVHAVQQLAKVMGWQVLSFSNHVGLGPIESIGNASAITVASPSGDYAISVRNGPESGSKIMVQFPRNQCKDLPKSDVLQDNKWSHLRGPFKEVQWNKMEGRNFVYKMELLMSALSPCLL

Target	log2 fold change (erlotinib)	log2 fold change [1]	log2 fold change [2]	log2 fold change [3]	log2 fold change [4]	log2 fold change [5]	log2 fold change [6]	log2 fold change [7]	log2 fold change [8]	log2 fold change [9]	log2 fold change (IRAK-1-4 Inhibitor I)	log2 fold change (ibrutinib)	log2 fold change [10]	log2 fold change (ralimetinib)	log2 fold change [11]	log2 fold change [12]	log2 fold change [13]	log2 fold change (pinometostat)	log2 fold change [14]	log2 fold change [15]
KPNB1 (UniProt Q14974)	-0.001	0.075	-0.03	-0.036	-0.028	0.029	-0.049	-0.016	-0.034	-0.136	-0.079	-0.041	0.033	0.042	-0.036	-0.355 (active)	0.035	0.113	0.012	-0.038
IRF3 (UniProt Q14653)	0.042	0.056	0.019	-0.022	0.046	-0.022	-0.036	0	-0.055	-0.008	0.002	0.13	-0.019	-0.037	0	-0.065	-0.015	-0.002	0.04	0.02
IGFBP2 (UniProt P18065)	-0.074	-0.023	-0.146	0.3	0.054	0.03	0.09	-0.209	0.065	0.039	0.196	0.09	0.166	-0.115	-0.063	-0.137	0.008	-0.192	0.254	-0.159
ILF2 (UniProt Q12905)	-0.098	-0.087	-0.214	0.009	-0.088	0.066	-0.035	-0.011	-0.005	-0.175	-0.095	0.027	0.155	0.131	0.082	0.318	-0.024	0.064	-0.014	0.204
ITPRIP (UniProt Q8IWB1)	0.012	-0.086	0.052	0.034	-0.05	0.01	-0.085	-0.094	-0.02	0.012	-0.063	0.059	-0.013	0.005	0.007	-0.074	0.082	-0.005	-0.001	0.022
ITGA2B (UniProt P08514)	-0.046	-0.051	0.023	0.06	-0.023		0	-0.133	0.065	-0.13	-0.045		-0.045	0.054	-0.172	0.462	0.026	-0.064	0.099	-0.121
IP6K1 (UniProt Q92551)	-0.054	0.017	-0.24	0	0.25	-0.025	-0.088	0.142	-0.083	0.067		0.05	-0.154	-0.159	-0.295	-0.667 (active)	0.069			0.095
MED17 (UniProt Q9NVC6)	0.017	0.064	-0.077	0.072	-0.083		0.094	-0.034	-0.194	-0.047	-0.076		-0.371 (active)	0.12	-0.022	-0.209	0.119	0.124	-0.056	0.182
MARCKSL1 (UniProt P49006)	-0.001	0.072	-0.047	-0.02	-0.031	-0.039	-0.015	-0.063	-0.005	0.039	0.041	0	-0.039	-0.069	0.106	0.006	-0.034	-0.017	-0.031	0.028
